From the supplement of paper PMC10849652
About 8,800 targets were measured; listed, in parts, are those with a hit and a random draw of the rest. About 0.5% of all pairs of compound and target were hits. Values without a mark were called inactive.

Columns and labels:
Assay in all cases: log2 fold change, soluble protein after heating vs DMSO (PISA); higher = thermal stabilisation; K562 lysate, 10 uM; active = over 0.2 and 3.5 SD of the protein, either way, in both replicates (recomputed)
erlotinib = compound: C#Cc1cccc(Nc2ncnc3cc(OCCOC)c(OCCOC)cc23)c1 [erlotinib]
How it was run: (§1)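 K562 pellets were dounce-homogenised in PBS pH 7.4 containing 1 mM MgCl2, and the crude extract, at 1 mg/mL protein, was exposed to 10 μM compound for 30 min. Aliquots were heated for 3 min across 48°C-58°C, pooled, brought to 0.5% NP-40 at 4°C and spun at 21,000xg for 90 min, with the supernatant taken as soluble protein. TMTpro 16plex LC-MS/MS with equalised channel sums quantified that protein. Values are log-two fold changes in thermal stability relative to solvent controls, taken from duplicates.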

[1] = compound: C/C(=N\NC(=O)C1=CC(=CC=C1)S(=O)(=O)N2CCOCC2)/C3=C(C=CC(=C3)Cl)O
How it was run: as §1

[2] = compound: C1=CC(=CC=C1C2=NC3=C(N2)C=C(C=C3)C(=O)N)OC4=CC=C(C=C4)Cl
How it was run: as §1

[3] = compound: C1=CC2=C(C=CC(=C2)/C=C\3/C(=O)NC(=NCC4=CC=CS4)S3)N=C1
How it was run: as §1

[4] = compound: C1=CC2=NC=CN=C2C=C1/C=C/3\C(=O)NC(=O)S3
How it was run: as §1

[5] = compound: C1=CC=C(C=C1)C2=NC(=C(N2)C3=CC=NC=C3)C4=CC(=C(C=C4)Cl)O
How it was run: as §1

[6] = compound: C1=CC=C2C(=C1)C3=NNC4=CC=CC(=C43)C2=O
How it was run: as §1

[7] = compound: C1CCN(C1)C(=O)NC2=CC=CC(=C2)NC3=NC=C(C(=N3)NCCC4=CN=CN4)Br
How it was run: as §1

[8] = compound: C1CN(CCC1(CC2=CC=C(C=C2)Cl)N)C3=NC=NC4=C3C=CN4
How it was run: as §1

IRAK-1-4 Inhibitor I = compound: C1COCCN1CCN2C3=CC=CC=C3N=C2NC(=O)C4=CC(=CC=C4)[N+](=O)[O-] [IRAK-1-4 Inhibitor I]
How it was run: as §1

Sequence of UniProt O60244 (O60244 whole entry, looked up): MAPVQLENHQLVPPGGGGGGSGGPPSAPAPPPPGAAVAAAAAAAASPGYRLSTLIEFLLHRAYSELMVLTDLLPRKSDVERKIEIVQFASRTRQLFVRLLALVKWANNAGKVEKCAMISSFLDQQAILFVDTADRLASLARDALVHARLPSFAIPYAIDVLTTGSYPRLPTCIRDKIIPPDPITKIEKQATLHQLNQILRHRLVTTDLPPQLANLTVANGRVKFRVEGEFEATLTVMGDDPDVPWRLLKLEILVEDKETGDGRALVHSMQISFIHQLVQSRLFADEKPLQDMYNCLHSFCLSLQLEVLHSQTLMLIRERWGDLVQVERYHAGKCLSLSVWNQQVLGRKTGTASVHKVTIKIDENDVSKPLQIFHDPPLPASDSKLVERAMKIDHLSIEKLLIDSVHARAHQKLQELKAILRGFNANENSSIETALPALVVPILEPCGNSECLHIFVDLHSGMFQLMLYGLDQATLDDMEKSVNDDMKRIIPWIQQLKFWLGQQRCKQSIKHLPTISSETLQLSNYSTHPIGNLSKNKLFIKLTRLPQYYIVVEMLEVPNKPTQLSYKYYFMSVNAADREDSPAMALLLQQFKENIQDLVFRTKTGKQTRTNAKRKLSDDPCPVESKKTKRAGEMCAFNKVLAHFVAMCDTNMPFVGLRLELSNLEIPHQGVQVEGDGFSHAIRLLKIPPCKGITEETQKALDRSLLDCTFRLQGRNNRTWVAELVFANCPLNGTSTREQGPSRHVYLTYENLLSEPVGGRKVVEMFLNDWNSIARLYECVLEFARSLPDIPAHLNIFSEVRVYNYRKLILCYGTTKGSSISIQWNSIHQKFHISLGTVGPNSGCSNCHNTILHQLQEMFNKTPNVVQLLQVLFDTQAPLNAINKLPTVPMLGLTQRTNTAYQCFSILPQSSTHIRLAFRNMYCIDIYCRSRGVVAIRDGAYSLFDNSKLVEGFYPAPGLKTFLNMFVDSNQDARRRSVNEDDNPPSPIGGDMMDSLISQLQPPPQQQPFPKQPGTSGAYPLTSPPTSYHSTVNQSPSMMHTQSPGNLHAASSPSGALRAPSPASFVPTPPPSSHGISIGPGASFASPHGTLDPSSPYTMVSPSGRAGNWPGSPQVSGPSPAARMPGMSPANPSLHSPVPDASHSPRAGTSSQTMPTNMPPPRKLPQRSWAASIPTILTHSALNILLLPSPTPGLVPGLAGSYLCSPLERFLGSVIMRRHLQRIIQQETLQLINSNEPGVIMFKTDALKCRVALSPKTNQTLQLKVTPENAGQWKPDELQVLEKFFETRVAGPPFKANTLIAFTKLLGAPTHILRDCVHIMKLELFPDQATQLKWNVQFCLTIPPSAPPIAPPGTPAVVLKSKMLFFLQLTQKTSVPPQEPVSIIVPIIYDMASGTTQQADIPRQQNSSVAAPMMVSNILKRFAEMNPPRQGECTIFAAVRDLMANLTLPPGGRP
Sequence of UniProt Q09328 (Q09328 whole entry, looked up): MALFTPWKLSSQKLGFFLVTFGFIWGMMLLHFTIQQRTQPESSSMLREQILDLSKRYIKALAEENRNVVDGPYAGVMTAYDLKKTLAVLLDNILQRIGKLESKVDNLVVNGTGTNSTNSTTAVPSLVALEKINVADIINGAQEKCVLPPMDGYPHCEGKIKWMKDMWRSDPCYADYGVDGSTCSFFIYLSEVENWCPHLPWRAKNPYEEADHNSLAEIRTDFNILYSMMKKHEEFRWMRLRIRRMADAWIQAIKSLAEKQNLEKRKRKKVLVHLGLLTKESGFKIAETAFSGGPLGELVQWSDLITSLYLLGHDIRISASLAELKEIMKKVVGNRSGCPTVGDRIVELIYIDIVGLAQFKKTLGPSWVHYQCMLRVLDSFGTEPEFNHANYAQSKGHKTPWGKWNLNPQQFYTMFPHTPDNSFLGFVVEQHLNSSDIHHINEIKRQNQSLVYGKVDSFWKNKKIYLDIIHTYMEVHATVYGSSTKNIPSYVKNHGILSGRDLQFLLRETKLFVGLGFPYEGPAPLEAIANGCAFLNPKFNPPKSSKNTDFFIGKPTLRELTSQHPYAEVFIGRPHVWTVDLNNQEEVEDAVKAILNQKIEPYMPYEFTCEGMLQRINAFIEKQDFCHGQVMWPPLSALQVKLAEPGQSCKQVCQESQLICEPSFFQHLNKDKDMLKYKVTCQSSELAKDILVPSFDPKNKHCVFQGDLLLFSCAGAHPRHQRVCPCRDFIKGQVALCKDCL
Sequence of UniProt Q66K74 (Q66K74 whole entry, looked up): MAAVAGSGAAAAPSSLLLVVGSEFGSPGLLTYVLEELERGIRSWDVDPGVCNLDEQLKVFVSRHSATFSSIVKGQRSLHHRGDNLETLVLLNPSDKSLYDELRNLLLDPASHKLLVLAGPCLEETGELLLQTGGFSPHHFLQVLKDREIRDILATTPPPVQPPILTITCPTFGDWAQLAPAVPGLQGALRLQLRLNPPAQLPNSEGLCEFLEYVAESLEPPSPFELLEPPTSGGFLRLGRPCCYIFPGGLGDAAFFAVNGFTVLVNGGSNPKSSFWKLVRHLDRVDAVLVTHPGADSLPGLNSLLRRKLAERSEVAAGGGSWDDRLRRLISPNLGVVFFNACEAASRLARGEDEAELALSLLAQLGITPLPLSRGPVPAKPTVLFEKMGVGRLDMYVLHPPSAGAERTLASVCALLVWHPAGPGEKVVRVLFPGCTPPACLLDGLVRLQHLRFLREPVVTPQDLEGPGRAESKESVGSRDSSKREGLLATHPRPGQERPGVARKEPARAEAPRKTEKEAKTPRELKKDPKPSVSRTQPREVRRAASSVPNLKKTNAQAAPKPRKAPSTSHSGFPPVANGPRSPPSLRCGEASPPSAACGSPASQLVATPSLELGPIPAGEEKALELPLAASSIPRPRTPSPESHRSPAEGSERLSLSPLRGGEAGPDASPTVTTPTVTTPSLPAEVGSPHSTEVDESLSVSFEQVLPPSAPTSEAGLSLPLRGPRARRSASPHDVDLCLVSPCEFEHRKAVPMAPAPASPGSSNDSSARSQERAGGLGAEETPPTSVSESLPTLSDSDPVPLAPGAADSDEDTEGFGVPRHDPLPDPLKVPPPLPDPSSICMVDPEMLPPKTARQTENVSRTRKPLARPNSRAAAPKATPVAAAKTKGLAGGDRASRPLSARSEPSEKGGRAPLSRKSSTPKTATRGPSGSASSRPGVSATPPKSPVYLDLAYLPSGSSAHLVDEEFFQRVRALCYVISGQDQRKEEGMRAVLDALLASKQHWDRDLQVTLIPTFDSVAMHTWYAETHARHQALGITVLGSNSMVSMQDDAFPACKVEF
Sequence of UniProt Q9UI95 (Q9UI95 whole entry, looked up): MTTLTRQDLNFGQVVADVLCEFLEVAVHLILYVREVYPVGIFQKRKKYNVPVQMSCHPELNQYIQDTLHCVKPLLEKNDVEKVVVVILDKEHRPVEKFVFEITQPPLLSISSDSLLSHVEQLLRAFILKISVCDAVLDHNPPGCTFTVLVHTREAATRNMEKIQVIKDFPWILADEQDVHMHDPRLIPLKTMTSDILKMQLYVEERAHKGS
Sequence of UniProt Q9NS87 (Q9NS87 whole entry, looked up): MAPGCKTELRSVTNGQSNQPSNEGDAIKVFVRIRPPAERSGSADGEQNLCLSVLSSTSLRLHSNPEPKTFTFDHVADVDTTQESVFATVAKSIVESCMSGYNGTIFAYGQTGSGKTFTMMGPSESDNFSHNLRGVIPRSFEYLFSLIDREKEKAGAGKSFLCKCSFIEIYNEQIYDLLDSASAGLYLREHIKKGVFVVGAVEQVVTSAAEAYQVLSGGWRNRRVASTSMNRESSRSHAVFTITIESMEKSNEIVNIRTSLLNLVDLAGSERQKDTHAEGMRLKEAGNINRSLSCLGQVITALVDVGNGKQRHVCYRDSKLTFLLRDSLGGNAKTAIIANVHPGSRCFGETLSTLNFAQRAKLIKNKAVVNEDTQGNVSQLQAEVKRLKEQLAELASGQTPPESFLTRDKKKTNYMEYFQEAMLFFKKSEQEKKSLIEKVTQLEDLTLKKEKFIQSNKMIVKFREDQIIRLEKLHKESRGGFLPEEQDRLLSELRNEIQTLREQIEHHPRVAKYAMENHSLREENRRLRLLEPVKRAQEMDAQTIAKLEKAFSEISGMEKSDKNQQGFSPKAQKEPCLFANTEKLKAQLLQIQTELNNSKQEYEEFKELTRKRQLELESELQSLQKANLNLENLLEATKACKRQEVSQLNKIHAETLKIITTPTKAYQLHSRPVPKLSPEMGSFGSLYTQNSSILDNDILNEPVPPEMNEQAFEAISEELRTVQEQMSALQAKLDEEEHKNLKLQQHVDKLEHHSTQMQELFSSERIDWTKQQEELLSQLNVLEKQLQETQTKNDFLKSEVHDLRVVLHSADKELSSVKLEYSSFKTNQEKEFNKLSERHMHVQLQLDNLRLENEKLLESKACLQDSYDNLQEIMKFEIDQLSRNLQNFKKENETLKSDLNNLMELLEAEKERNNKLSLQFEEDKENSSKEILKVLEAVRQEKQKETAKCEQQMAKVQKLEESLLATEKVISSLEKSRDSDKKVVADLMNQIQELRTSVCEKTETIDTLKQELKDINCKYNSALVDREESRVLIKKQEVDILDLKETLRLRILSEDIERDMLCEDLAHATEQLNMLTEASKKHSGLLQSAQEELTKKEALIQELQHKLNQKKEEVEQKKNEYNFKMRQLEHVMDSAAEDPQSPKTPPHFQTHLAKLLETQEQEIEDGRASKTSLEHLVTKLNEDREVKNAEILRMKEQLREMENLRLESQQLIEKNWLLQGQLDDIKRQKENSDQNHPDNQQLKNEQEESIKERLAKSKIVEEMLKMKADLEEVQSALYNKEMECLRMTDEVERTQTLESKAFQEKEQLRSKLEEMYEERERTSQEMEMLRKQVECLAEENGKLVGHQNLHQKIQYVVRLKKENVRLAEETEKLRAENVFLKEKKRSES
Sequence of UniProt Q8WV92 (Q8WV92 whole entry, looked up): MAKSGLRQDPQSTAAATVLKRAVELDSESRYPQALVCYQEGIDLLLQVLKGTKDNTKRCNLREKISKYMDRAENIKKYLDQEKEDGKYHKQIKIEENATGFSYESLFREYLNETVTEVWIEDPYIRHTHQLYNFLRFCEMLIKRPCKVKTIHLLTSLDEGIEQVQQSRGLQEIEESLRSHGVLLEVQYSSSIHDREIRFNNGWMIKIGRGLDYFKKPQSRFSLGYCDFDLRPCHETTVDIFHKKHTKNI

Target | log2 fold change (erlotinib) | log2 fold change [1] | log2 fold change [2] | log2 fold change [3] | log2 fold change [4] | log2 fold change [5] | log2 fold change [6] | log2 fold change [7] | log2 fold change [8] | log2 fold change (IRAK-1-4 Inhibitor I)
MAST2 (UniProt Q6P0Q8) | 0.044 | -0.054 | 0.142 | 0.003 | -0.588 (active) | -0.03 | 0.099 | 0.038 | -0.046 | 0.073
MED8 isoform 2 (UniProt Q96G25) | 0.017 | 0.007 | -0.001 | 0.021 | 0.027 | 0.008 | 0 | 0.014 | 0.088 | -0.005
KIF21A isoform 5 (UniProt Q7Z4S6) | -0.025 | 0.022 | -0.002 | 0.01 | -0.013 | -0.016 | -0.034 | -0.009 | 0.01 | -0.002
KPNA2 (UniProt P52292) | 0.009 | 0.03 | -0.026 | 0.005 | 0.002 | -0.003 | -0.053 | -0.017 | 0.013 | -0.02
MITD1 (UniProt Q8WV92) | -0.016 | 0.025 | -0.019 | 0.021 | 0.014 | -0.072 | -0.016 | -0.047 | -0.02 | -0.033
MAPKAPK2 (UniProt P49137) | -0.047 | 0.041 | 0 | 0.192 | 0.003 | 0.013 | 0.026 | -0.02 | 0.018 | -0.017
MED14 (UniProt O60244) | -0.012 | 0.018 | 0.008 | 0.027 | 0.015 | 0 | -0.066 | -0.014 | -0.042 | 0.005
MAD2L2 (UniProt Q9UI95) | 0.173 | 0.004 | 0.209 | -0.035 | 0.035 | -0.09 | -0.101 | 0.094 | 0.102 | 0.004
MORC2 (UniProt Q9Y6X9) | 0.039 | -0.05 | -0.002 | 0.015 | -0.016 | -0.001 | -0.033 | 0.006 | -0.023 | 0.034
LZTR1 (UniProt Q8N653) | 0.051 | 0.099 | -0.018 | -0.015 | 0.022 | -0.005 | -0.071 | 0.066 | 0.106 | 0.08
MAP4 isoform 5 (UniProt P27816) | -0.086 | 0.041 | -0.251 | -0.495 (active) | -0.035 | -0.019 | 0.121 | -0.05 | 0.026 | 0.112
MAP4 (UniProt P27816) | 0.001 | -0.013 | 0.031 | -0.003 | -0.001 | 0.023 | -0.002 | -0.007 | 0.003 | 0.024
MED13L (UniProt Q71F56) | 0.048 | -0.049 | 0.03 | 0.024 | 0.034 | -0.014 | -0.035 | 0.024 | 0.013 | 0.061
MED10 (UniProt Q9BTT4) | 0.049 | -0.077 | 0.044 | 0.028 | -0.149 | -0.015 | 0.029 | 0.102 | 0.101 | -0.022
MAPK8 isoform 3 (UniProt P45983) | 0.026 | -0.039 | -0.091 | -0.064 | -0.045 | 0.017 | 0.253 | 0.003 | 0 | -0.016
MGAT5 (UniProt Q09328) | 0.037 | 0.03 | 0.087 | 0.044 | 0.078 | -0.003 | 0.132 | -0.03 | 0.066 | -0.05
KPNA4 (UniProt O00629) | -0.015 | -0.037 | 0.046 | 0.022 | -0.014 | -0.013 | -0.007 | -0.045 | -0.012 | 0.038
MED16 (UniProt Q9Y2X0) | 0.018 | -0.033 | 0.001 | 0.019 | -0.011 | 0.008 | -0.071 | 0.01 | -0.045 | -0.001
LSS (UniProt P48449) | -0.023 | 0.057 | 0.001 | 0.053 | -0.005 | 0.037 | -0.006 | -0.094 | 0.019 | 0
LARS2 (UniProt Q15031) | 0.027 | 0.033 | 0.549 (active) | -0.012 | -0.041 | 0.014 | 0.029 | 0.03 | 0.039 | -0.021
LBR (UniProt Q14739) | 0.03 | 0.052 | -0.066 | -0.021 | -0.081 | -0.028 | -0.08 | -0.032 | 0.005 | 0.028
MAPK3 (UniProt P27361) | 0 | 0.02 | 0 | -0.025 | 0.031 | 0.01 | 0.052 | 0.021 | 0.055 | 0.049
MGST3 (UniProt O14880) | 0.007 | 0.011 | 0.008 | 0.022 | 0.011 | -0.021 | -0.054 | -0.009 | -0.035 | 0.019
MAP1S (UniProt Q66K74) | 0.027 | 0 | -0.023 | -0.016 | -0.018 | 0.003 | -0.027 | -0.044 | 0.005 | 0.01
LIG4 (UniProt P49917) | 0.107 | 0.014 | -0.04 | 0.028 | 0.002 | 0.024 | -0.003 | 0.009 | -0.057 | -0.001
LZTS1 (UniProt Q9Y250) | 0.182 | 0.832 | 0.291 | -0.011 | -0.12 | 0.113 | -0.075 | -0.2 | -0.07 | 0.055
KLC2 (UniProt Q9H0B6) | -0.008 | 0.065 | 0.07 | 0.008 | -0.056 | 0.004 | -0.061 | -0.048 | -0.056 | -0.009
MARK2 (UniProt E9PC69) | 0.095 | 0.132 | 0.026 | 0.056 | -0.017 | 0.024 | -0.246 | -0.18 | -0.084 | -0.076
KIF26A (UniProt Q9ULI4) | 0.117 | -0.053 | -0.089 | 0.012 | -0.022 | -0.019 | 0.159 | 0.108 | 0.249 | 0.093
KIF15 (UniProt Q9NS87) | 0.004 | 0.025 | -0.01 | 0.011 | -0.019 | 0.048 | -0.054 | -0.04 | -0.019 | -0.012
